Experimental data reported in the supplement of paper PMC6555819.

Key:
Experiment in all cases: PBM binding z-score (relative to random genomic background probes); higher = stronger binding; sequences stand for … in GC…GCGATTGACAGCGTAGAATGAAGG
[1] = test system: FXR:RXRa (NR concentration 270 nM, RXRa partner concentration 90 nM)
Summary of the method: (§1)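 Binding z-scores take random background probes as their reference. They come from custom Agilent 4×180K protein-binding microarrays incubated 1 h with ligand-free nuclear receptor dimers, with antibodies against each partner (one per run) detecting binding. Scanned fluorescence was regression-normalized.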

[2] = test system: LXRa:RXRa (NR concentration 270 nM, RXRa partner concentration 90 nM)
Summary of the method: as §1

[3] = test system: LXRa homodimer (NR concentration 270 nM)
Summary of the method: as §1

[4] = test system: LXRb:RXRa (NR concentration 270 nM, RXRa partner concentration 90 nM)
Summary of the method: as §1

[5] = test system: LXRb homodimer (NR concentration 270 nM)
Summary of the method: as §1

[6] = test system: PPARa:RXRa (NR concentration 270 nM, RXRa partner concentration 90 nM)
Summary of the method: as §1

[7] = test system: PPARg:RXRa (NR concentration 180 nM, RXRa partner concentration 90 nM)
Summary of the method: as §1

[8] = test system: PPARg:RXRa 270nM:90nM, anti-RXR (NR concentration 270 nM, RXRa partner concentration 90 nM)
Summary of the method: as §1

[9] = test system: PPARg:RXRa 30nM:10nM, anti-RXR (NR concentration 30 nM, RXRa partner concentration 10 nM)
Summary of the method: as §1

[10] = test system: PPARg:RXRa 90nM:30nM, anti-RXR (NR concentration 90 nM, RXRa partner concentration 30 nM)
Summary of the method: as §1

[11] = test system: PPARg:RXRa DBDmut IVT, anti-RXR (DBD mutation: RXRa K156A/R161A, NR concentration 270 nM, RXRa partner concentration 90 nM)
Summary of the method: as §1

[12] = test system: PPARg:RXRa IVT, anti-PPARg (NR concentration 270 nM, RXRa partner concentration 90 nM)
Summary of the method: as §1

[13] = test system: PPARg DBDmut:RXRa IVT, anti-PPARg (DBD mutation: PPARg1 K132A/R137A, NR concentration 270 nM, RXRa partner concentration 90 nM)
Summary of the method: as §1

[14] = test system: PPARg DBDmut IVT, anti-PPARg (DBD mutation: PPARg1 K132A/R137A, NR concentration 270 nM)
Summary of the method: as §1

[15] = test system: PPARg homodimer (NR concentration 180 nM)
Summary of the method: as §1

[16] = test system: PXR:RXRa (NR concentration 270 nM, RXRa partner concentration 90 nM)
Summary of the method: as §1

[17] = test system: PXR homodimer (NR concentration 270 nM)
Summary of the method: as §1

[18] = test system: RARa:RXR (NR concentration 270 nM, RXRa partner concentration 90 nM)
Summary of the method: as §1

[19] = test system: RARa homodimer (NR concentration 270 nM)
Summary of the method: as §1

[20] = test system: RARb:RXRa (NR concentration 270 nM, RXRa partner concentration 90 nM)
Summary of the method: as §1

Sequence | PBM binding z-score [1] | PBM binding z-score [2] | PBM binding z-score [3] | PBM binding z-score [4] | PBM binding z-score [5] | PBM binding z-score [6] | PBM binding z-score [7] | PBM binding z-score [8] | PBM binding z-score [9] | PBM binding z-score [10] | PBM binding z-score [11] | PBM binding z-score [12] | PBM binding z-score [13] | PBM binding z-score [14] | PBM binding z-score [15] | PBM binding z-score [16] | PBM binding z-score [17] | PBM binding z-score [18] | PBM binding z-score [19] | PBM binding z-score [20]
TCTTGTAGATCAAAGGTTAAGTAAGCCGAAGCCT | 2.04 | 2.34 | 0.244 | 2.28 | 0.0721 | 4.84 | 8.98 | 8.32 | 7.35 | 8.69 | 2.31 | 3.98 | 0.677 | 0.732 | 0.931 | 2.16 | 0.0156 | 3.2 | 0.12 | 2.23
CGTCCAAGGTCAATGGTAGGTCAGTGAAAGCATT | 6.69 | 5.38 | 2.66 | 4.27 | 0.432 | 5.14 | 3.76 | 4.73 | 1.28 | 3.54 | 3.32 | 3.95 | -0.0725 | -0.844 | 5.44 | 4.84 | 1.79 | 5.88 | 1.16 | 5.37
TTTTGTAGATCAATAGAGGTTAAGAAAGTGCGCT | 0.883 | 3.94 | 1.12 | 1.9 | 0.26 | 2.02 | 0.38 | 1.37 | 1.13 | 1.41 | 1.22 | 1.99 | 1.51 | 1.54 | 1.32 | 3.37 | 0.915 | 2.2 | 1.45 | 1.15
TCTATTAGTAGAAGGGCAACCGACGAGTCCGTTT | 0.288 | 0.212 | 0.0189 | 0.17 | -0.103 | 0.688 | 0.23 | 1.93 | 3.29 | 2.44 | 1.9 | 0.562 | 0.63 | -0.0614 | 0.492 | 0.479 | 0.325 | 0.693 | 0.276 | 1.36
CGTCAAAGTTCAAGTAAGGTAACGTAAAGCACGC | 6.99 | 6.43 | 4.16 | 4.1 | 1.85 | 5.15 | 5.02 | 5.63 | 2.56 | 4.25 | 0.544 | 2.41 | 0.93 | 0.765 | 3.47 | 5.21 | 3.9 | 4.3 | 1.99 | 5.29
TCTATCAGTTGAAGGGCAACCGACGAGTCCGTTT | 0.369 | 0.777 | -0.273 | 0.501 | -0.0897 | 0.935 | 0.152 | 2 | 3.44 | 2.89 | 2.02 | 0.545 | -0.244 | 0.0205 | 0.44 | 0.571 | 0.541 | 0.596 | 0.00832 | 1.63
TCTGCTAGGTCAGTTGGTGAGCTAACGAGCTGCC | 0.898 | 0.467 | -0.796 | -0.0479 | 0.264 | 0.853 | -0.0831 | 1.38 | 1.18 | 1.13 | 2.62 | 2.7 | 0.403 | 1.14 | -0.166 | -0.0879 | -1.19 | 0.102 | -1.25 | 3.16
CGTCAAAGTTCATCTAAGGTAACGTAAAGCACGC | 6.89 | 6.38 | 4.65 | 4.03 | 2.11 | 4.73 | 4.57 | 5.27 | 2.69 | 4.22 | 0.47 | 1.89 | 0.673 | 1.11 | 3.01 | 5.51 | 5.77 | 3.97 | 1.85 | 4.78
GCATATAGGTAATACAAGGTGAAAGTGCGATTGT | 1.29 | 2.52 | 0.475 | 0.725 | -0.0302 | 2.26 | 1.96 | 2.57 | 1.04 | 2 | 3.95 | 3.56 | 1.03 | 1.01 | 0.954 | 0.734 | 0.452 | 1.35 | 0.831 | 0.52
TGTCAAAGTTCAAAGGTAAAGTAAGTATCCACAC | 7.42 | 6.49 | 3.99 | 4.8 | 1.68 | 5.87 | 8.7 | 7.81 | 5.23 | 7.51 | 0.197 | 4.58 | 1.35 | 1.98 | 3.26 | 5.75 | 3.72 | 5.81 | 1.83 | 5.07
TCTTGTCGATCAAGCAGGTTAAGAAAGCCTGAGT | -0.117 | 0.258 | -0.542 | 0.373 | -0.662 | 0.754 | -0.443 | 1.21 | 2.65 | 1.95 | 0.974 | 0.231 | -0.395 | 0.403 | -0.519 | 0.505 | -0.0537 | 0.33 | -0.429 | 0.222
AGAATGAGGTTATTAAGATCGGGGAATTGCGGTC | 1.39 | 1.31 | 0.0422 | 1.14 | 0.139 | 2.39 | 0.982 | 1.43 | 0.253 | 0.888 | 2.65 | 2.39 | 0.666 | -0.0579 | 0.639 | 1.23 | 0.366 | 1.26 | 0.527 | 1.37
TTACCAAGGCGAAAGGTCGTTGATGCACGCCTTG | 1.27 | 1.41 | 0.121 | 1.38 | -0.953 | 3.5 | 5.49 | 6.09 | 5.18 | 6.24 | 0.0972 | 2.19 | -0.305 | -0.595 | 0.815 | 1.96 | -0.0871 | 2.49 | 0.25 | 1.83
CGTATTAGTTGACCATAAGGGCAACCGAAGCTCG | 0.6 | 0.437 | 0.259 | 0.258 | 0.134 | 0.617 | 0.684 | 0.523 | -0.0743 | 0.805 | 0.0759 | 0.784 | 0.0678 | -0.147 | 1.44 | 0.388 | 0.0683 | 0.881 | 0.774 | 1.26
